Only some compounds are listed: those with a hit (about 4.3% of all), similar ones and a draw of the others.
Anthrax LF prot: inhibitors of Bacillus anthracis lethal factor protease. P15917. multiplex microsphere protease cleavage assay, LF. inhibition, % at 10 µM. 360,000 tested, 0.12% active. AID 588501; note: plate controls were buffer without enzyme for full effect and enzyme alone for no effect
BoNT-F LC inh: BoNT F light chain protease inhibition. Multiplex microsphere protease cleavage assay, flow cytometry. inhibition, % at 10 µM. 360,000 tested, 0.22% active; in the data active = inhibition above about 35%, passing the limit was not always enough; inconclusive = no clear call, values can overlap the other calls; note: plate controls were buffer without enzyme for full effect and enzyme alone for no effect
MazEF act: increases E. coli MazEF RNase cleavage of RNA. FAM/BHQ RNA-DNA oligo cleavage fluorescence, 5 h. activation, % at 20 µM. 350,000 tested, 0.32% active; in the data active = activation above about 50%
Target sequence (P0AE70 whole entry, looked up): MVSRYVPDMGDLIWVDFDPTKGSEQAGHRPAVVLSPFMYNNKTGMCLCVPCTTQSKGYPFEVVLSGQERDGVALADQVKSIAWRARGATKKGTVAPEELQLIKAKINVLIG
Bead autofluor: compound fluorescence in toxin protease inhibitor counterscreen | 360,000 tested, 3.1% active | compound autofluorescence counterscreen, microsphere flow cytometry; active compounds read high | fluorescence intensity (no concentration beside the values); in the data active = fluorescence intensity above about 16000; inconclusive = no clear call, values can overlap the other calls
BoNT-A LC inh2: inhibitors of Botulinum neurotoxin A light chain protease | 360,000 tested, 0.17% active | inhibition, % at 10 µM | AID 588499 | multiplex microsphere protease substrate cleavage, flow cytometry; note: plate controls were buffer without enzyme for full effect and enzyme alone for no effect
PfHsp40 yeast: compounds rescuing yeast from Plasmodium falciparum HSP40 toxicity | S. cerevisiae expressing PfHsp40, growth rescue, ATP luminescence | growth rescue, % at 12.5 µM | 340,000 tested, 0.68% active | AID 504582; in the data active = growth rescue above about 28%, passing the limit was not always enough; inconclusive = no clear call, values can overlap the other calls;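 note: yeast W303a lacking pdr1 and pdr3 grown in galactose medium; growth measured after three days at 30 °C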
An asterisk follows results filed as active; ? = inconclusive; · = not tested or not shown. Cut-off read from the data, not from the text of the source, unless noted: active = inhibition above about 30%; inconclusive = no clear call, values can overlap the other calls; inactive = below that.

SMILES | Anthrax LF prot | BoNT-F LC inh | MazEF act | Bead autofluor | BoNT-A LC inh2 | PfHsp40 yeast
COc1ccc(CN(C)CC(=O)NCC(=O)Nc2c(C)cccc2C)cc1 | -5.3 | 2.1 | 3.1 | 4081 | -0.2 | 0.9
Cc1cc(C)c(C#N)c(SCC(=O)c2cccs2)n1 | 4.4 | -1.3 | 108.7* | 22840* | ? | 0.3
O=C(COc1ccc(S(=O)(=O)N2CCCC2)cc1Cl)NC1CC1 | -2.7 | -0.1 | 8.4 | 24369* | -2.4 | 0.6
C/C=C/C(=O)OCC(=O)Nc1c(Cl)cccc1Cl | -1.4 | -2.6 | 10.0 | 16870* | -1.8 | -2.0
COc1cc(OC)c(C2C(C(=O)N3CCOCC3)=C(C)NC3=C2C(=O)CC(C)(C)C3)cc1OC (stereo unspecified) | 4.8 | 3.6 | 5.1 | 8576 | 1.5 | -0.8
Cc1cc(C)c(C)c(OCCCOc2cccc3cccnc23)c1 | 0.7 | 1.3 | -5.2 | 2451 | -0.5 | 92.7*
N#Cc1ccc2ccn(CC(=O)NCc3ccccc3)c2c1 | 0.8 | -10.9 | 3.3 | 10009 | 0.5 | -0.3
O=C(O)c1cccc(N2C(=O)c3cccnc3C2=O)c1 | -4.0 | -3.7 | 7.3 | 23303* | ? | -0.6
COc1cc(OC)cc(C(=O)NC2CCSC2=O)c1 (stereo unspecified) | -2.0 | -3.7 | 2.7 | 17088* | -1.3 | -0.1
COC(=O)c1ccc(OCC(=O)Nc2nn(-c3ccccc3)nc2C(N)=O)cc1 | 0.0 | -3.6 | -36.3 | 22226* | ? | -0.3
COc1ccc(COC(=O)C2=C(C)NC(=O)NC2c2cccc(OC)c2OC)cc1 (stereo unspecified) | 10.1 | ? | 0.5 | 3178 | 2.0 | -0.2
N#Cc1nc(-c2ccco2)oc1NCCCN1CCOCC1 | -9.4 | -0.4 | 0.5 | 22603* | 0.4 | -1.0
O=C(OCC(=O)N1CCC(c2ccccc2)=N1)c1ccc(Cl)s1 | · | · | 2.1 | · | · | 1.2
CCc1ccc(-c2c(C)sc(NC(C)=O)c2C(N)=O)cc1 | -0.4 | -10.4 | -2.6 | 22107* | -7.6 | -0.3
Cc1ccc(-n2ncc3c2CCCC3NC(=O)CSc2ccccn2)cc1C (stereo unspecified) | -2.0 | -2.3 | 4.5 | 6106 | 0.7 | 1.6
C[C@H](O)[C@@H]1CN2CCc3c([nH]c4ccccc34)[C@@H]2C[C@@H]1N(C)C(=S)NCCc1ccccc1 | -1.1 | -31.5 | · | 12944 | 37.4* | ·
CCn1cc(C(=O)NCc2ccco2)c(=O)c2cc(S(=O)(=O)N3CC(C)CC(C)C3)ccc21 (stereo unspecified) | 1.3 | 0.2 | -0.4 | 19725* | 0.5 | 0.6
COc1ccc(C(=O)c2ccc3oc(-c4ccc(OC)cc4)c(-c4ccc(O)cc4)c3c2)cc1 | -7.6 | -2.1 | -5.4 | 3596 | 0.3 | 1.7
COc1ccc(S(=O)(=O)NCCOc2ccccc2)cc1OC | 0.0 | 3.8 | -0.6 | 22108* | 1.3 | -1.6
CSc1ccc(/C=N/n2c(C)nnc2C)cc1 | -2.1 | 0.8 | 14.3 | 2027 | -0.1 | -0.6
OC1(c2ccc(F)cc2)CCNC1 (stereo unspecified) | -1.4 | -0.9 | 9.0 | 23064* | 0.1 | -1.5
OC(c1ccccc1)c1ncc(-c2ccccc2Cl)[nH]1 (stereo unspecified) | 1.4 | -3.1 | · | 3997 | -0.3 | ·
O=C1Nc2ccc(Br)cc2C12NNc1ccccc1O2 (stereo unspecified) | -0.1 | -2.9 | 83.7* | 4049 | -0.1 | 2.5
Cn1c(=O)c(NCCc2ccccc2)c2c3c(cccc31)C(=O)c1ccccc1-2 | 47.0* | 40.7* | 60.0* | 9014 | 46.9* | 5.9
C=CC[C@H]1C(C(=O)OCC)=CC[C@@H](c2ccccc2)N1S(=O)(=O)c1ccc(C)cc1 | -9.9 | -9.3 | · | 5759 | -0.3 | ·
SMILES | Anthrax LF prot | BoNT-F LC inh | MazEF act | Bead autofluor | BoNT-A LC inh2 | PfHsp40 yeast
Cc1sc2ncn(CC(=O)N3CCCCC3)c(=O)c2c1C | -1.4 | -0.6 | 5.0 | 2259 | -0.1 | -0.9
CCC(C(=O)NCc1ccco1)n1nc(C)c2c(C)n(-c3ccccc3)nc2c1=O (stereo unspecified) | -0.7 | 8.4 | 8.5 | 5663 | 2.6 | 0.0
CCc1nnc(NC(=O)CCC(=O)NC2CC2)s1 | -2.0 | -3.9 | 7.1 | 5568 | 0.4 | -0.9
CC(=O)Oc1c(/C=C(\C#N)C(N)=O)[nH]c2ccccc12 | 0.7 | 0.8 | 596.7* | 2674 | 0.9 | -0.5
O=C(CCn1c(=O)c2cccn2c2cccnc21)N1CCN(c2cccc(Cl)c2)CC1 | -2.6 | 7.2 | -2.9 | 5087 | 2.1 | -0.4
COc1ccc(C2c3c(ccc4ccccc34)Oc3ncn4nc(Cc5ccccc5)nc4c32)cc1OC (stereo unspecified) | 0.2 | 1.8 | -9.3 | 2209 | -0.1 | -0.2
Cc1cc(/C=C2\C(=O)NC(=O)N(Cc3ccccc3)C2=O)c(C)n1C1CC1 | -3.7 | 4.8 | 725.3* | 2695 | -0.2 | 0.5
CCOc1cc(Br)ccc1S(=O)(=O)N1CC(C)OC(C)C1 (stereo unspecified) | -1.1 | 2.2 | -7.5 | 20570* | 0.4 | 1.1
Cc1ccc(Cc2c(C)nc3nc(SCC(=O)NCCCN4CCCCC4)nn3c2C)cc1 | -0.1 | 5.8 | 14.2 | 4180 | 2.4 | -1.1
CCN(CC)c1ccc(/C=C(/C#N)c2nc3ccc(C)cc3[nH]2)c(OC(C)C)c1 | -3.9 | 64.2* | -168.0 | 27707* | -2.7 | 3.8
Cc1ccc(C(=O)NCC(c2ccco2)N2CCCCC2)s1 (stereo unspecified) | 4.4 | 0.5 | -5.4 | 9489 | 3.3 | 0.1
CS(=O)(=O)N(CC(=O)N1CCCC1)c1ccc(Cl)cc1Cl | 21.1 | 4.1 | -2.5 | 2937 | 1.9 | -0.5
O=c1[nH]cc(O)c(=O)[nH]1 | 5.5 | -5.2 | 5.4 | 6129 | -1.1 | 2.1
O=C(c1ccccc1)c1nn(-c2ccccc2)c2nnc(Cc3ccccc3)c(=O)n12 | -1.8 | -1.7 | 9.2 | 17139* | -1.6 | 0.2
N#CCC1c2ccccc2CCN1C(=O)Nc1cccc(Cl)c1 (stereo unspecified) | -9.2 | -6.1 | 1.8 | 23621* | -1.5 | -0.7
O=C(Nc1nc(-c2ccc(Cl)cc2)cs1)C1CCCO1 (stereo unspecified) | -1.9 | -2.2 | 8.9 | 2343 | 0.7 | 1.9
CCOC(=O)c1cccc(S(=O)(=O)N(CCO)Cc2cc3cc(OC)c(OC)cc3[nH]c2=O)c1 | 2.9 | -1.3 | 3.8 | 24123* | -1.1 | 0.4
Cc1c(NC(=O)c2nn(C(C)C)c(=O)c3ccccc23)c(=O)n(-c2ccccc2)n1C | 4.5 | -1.7 | 2.8 | 3457 | -0.2 | ·
Cc1c(C(=O)NCc2ccc3c(c2)OCO3)sc2nc(-c3ccccc3)cn12 | -11.6 | -17.2 | 20.2 | 5793 | 0.2 | 0.4
Cc1cc(C(N)=O)c2cc(Br)ccc2n1 | 0.1 | -3.1 | 16.6 | 20846* | -2.2 | 1.1
COc1ccccc1OCCOCCn1cnc2ccccc2c1=O | -0.9 | 1.8 | 1.9 | 19899* | ? | -1.0
CCc1ccc(OCC(=O)NNC(=S)NC(=O)C2CCCCC2)c(Br)c1 | -2.2 | -7.8 | -2.5 | 5495 | 1.2 | 9.5
O=C(CCCC(=O)OCC(=O)c1ccc(F)cc1)Nc1cc(C(F)(F)F)ccc1Cl | -1.6 | -6.3 | -9.9 | 20642* | ? | -1.2
O=C(c1cnc2ccc(Cl)cc2c1Cl)N1CCOCC1 | -1.7 | -2.9 | 5.9 | 4329 | -0.9 | 0.1
NC(=O)Cn1c(=O)n(Cc2ccco2)c(=O)c2c3c(sc21)CCCCC3 | -1.1 | 8.0 | -8.2 | 18631* | ? | 1.5
CC(=O)/C(=N\Nc1ccccc1)Sc1cccc2cccnc12 | -8.1 | -18.0 | 0.3 | 7089 | -2.0 | 0.5

Screening data as filed in PubChem.
